Measurements from PubChem BioAssay (Tox21).
“And” between values parts separate entries of the source, which are not always exact repeats. Equal entries are not always repeated. Records with an inconclusive call do not appear. The source holds several records for some structures; these can differ, active in one and inactive in another. The source made the active and inactive calls. Unless noted, calls follow the shape of the dose curve; as a rule, active = well fitted curve in the direction sought with a large enough effect in the repeat runs; inconclusive = weak or mixed curves; inactive = no such curve, though single readings can be large; an effect the other way counts as inactive or inconclusive.

What was measured:
[1] = target: Cytochrome P450 2D6 (Homo sapiens) (UniProt P10635); assay: Cytochrome P450 Family 2 Subfamily D Member 6 (CYP2D6) small molecule antagonists: luciferase reporter qHTS assay (AID 1671196); also: nearly all actives have a fitted effect of over 50% in size; also: potency is read from the fitted curve at half-maximal effect
Sequence of Cytochrome P450 2D6 (Homo sapiens) (P10635 whole entry, looked up): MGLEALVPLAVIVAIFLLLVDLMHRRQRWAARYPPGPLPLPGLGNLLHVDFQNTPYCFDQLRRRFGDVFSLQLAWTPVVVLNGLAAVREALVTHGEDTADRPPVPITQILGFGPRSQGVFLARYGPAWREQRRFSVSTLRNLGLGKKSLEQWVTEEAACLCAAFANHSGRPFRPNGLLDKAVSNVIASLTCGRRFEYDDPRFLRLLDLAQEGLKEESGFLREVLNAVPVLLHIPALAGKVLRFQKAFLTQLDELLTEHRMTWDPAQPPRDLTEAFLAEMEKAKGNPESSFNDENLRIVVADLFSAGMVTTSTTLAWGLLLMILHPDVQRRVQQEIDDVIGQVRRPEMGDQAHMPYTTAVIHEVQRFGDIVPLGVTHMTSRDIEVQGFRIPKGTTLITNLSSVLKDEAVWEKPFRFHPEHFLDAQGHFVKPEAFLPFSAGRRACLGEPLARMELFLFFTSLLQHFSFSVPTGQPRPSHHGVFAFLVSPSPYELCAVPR
How it was run: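 Room-temperature luminescent CYP2D6 activity assay: compound preincubated 10 min with enzyme–substrate mix, NADPH-initiated reaction 1 h, detection reagent 20 min before reading.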

[2] = target: Cytochrome P450 2C19 (Homo sapiens) (UniProt P33261); assay: Cytochrome P450 Family 2 Subfamily C Member 19 (CYP2C19) small molecule antagonists: luciferase reporter qHTS assay (AID 1671197); also: nearly all actives have a fitted effect of over 65% in size; also: potency is read from the fitted curve at half-maximal effect
Sequence of Cytochrome P450 2C19 (Homo sapiens) (P33261 whole entry, looked up): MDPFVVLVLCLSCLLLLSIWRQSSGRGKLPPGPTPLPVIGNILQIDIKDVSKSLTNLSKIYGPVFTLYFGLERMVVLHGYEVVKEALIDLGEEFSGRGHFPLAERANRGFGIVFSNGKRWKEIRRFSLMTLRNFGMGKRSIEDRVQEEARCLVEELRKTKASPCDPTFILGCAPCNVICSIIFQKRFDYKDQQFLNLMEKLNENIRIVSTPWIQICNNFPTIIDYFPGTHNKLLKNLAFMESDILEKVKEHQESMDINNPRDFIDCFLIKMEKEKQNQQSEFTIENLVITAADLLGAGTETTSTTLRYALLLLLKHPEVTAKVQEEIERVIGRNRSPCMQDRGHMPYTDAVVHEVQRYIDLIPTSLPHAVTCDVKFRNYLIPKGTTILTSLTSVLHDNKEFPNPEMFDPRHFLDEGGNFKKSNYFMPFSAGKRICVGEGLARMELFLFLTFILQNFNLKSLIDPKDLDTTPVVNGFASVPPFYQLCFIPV
How it was run: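 P450-Glo CYP2C19 system: enzyme-substrate mix with compound 10 min at room temperature, then NADPH regeneration solution, 1 h at 37C. Proluciferin-to-luciferin conversion detected by luminescence after 20 min with detection reagent; ketoconazole as positive control.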

[3] = target: Cytochrome P450 2C9 (Homo sapiens) (UniProt P11712); assay: Cytochrome P450 Family 2 Subfamily C Member 9 (CYP2C9) small molecule antagonists: luciferase reporter qHTS assay (AID 1671198); also: nearly all actives have a fitted effect of over 50% in size; also: potency is read from the fitted curve at half-maximal effect
Sequence of Cytochrome P450 2C9 (Homo sapiens) (P11712 whole entry, looked up): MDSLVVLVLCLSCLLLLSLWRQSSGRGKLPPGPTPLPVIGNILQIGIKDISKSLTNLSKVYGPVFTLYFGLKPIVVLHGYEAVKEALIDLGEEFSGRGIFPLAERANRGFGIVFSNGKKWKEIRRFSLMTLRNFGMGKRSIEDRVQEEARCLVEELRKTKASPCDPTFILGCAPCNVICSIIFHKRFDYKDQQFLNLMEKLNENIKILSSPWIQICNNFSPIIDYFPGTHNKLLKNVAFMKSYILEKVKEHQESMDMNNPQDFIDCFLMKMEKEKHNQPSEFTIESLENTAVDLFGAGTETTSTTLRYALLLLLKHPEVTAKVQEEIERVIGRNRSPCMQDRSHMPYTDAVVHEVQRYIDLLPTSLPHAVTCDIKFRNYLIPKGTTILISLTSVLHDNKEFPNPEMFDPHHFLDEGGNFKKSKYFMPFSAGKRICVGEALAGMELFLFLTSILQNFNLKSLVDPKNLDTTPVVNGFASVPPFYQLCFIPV
How it was run: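 CYP2C9 activity was measured with a P450-Glo proluciferin substrate. Enzyme–substrate mix was held with compound for 10 min at room temperature, then NADPH regeneration solution was added for 1 h at 37C. Luciferin product was read as luminescence.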

[4] = target: Voltage-gated inwardly rectifying potassium channel KCNH2 (Homo sapiens) (UniProt Q12809); assay: Human Ether-a-go-go-Related Gene (hERG) channel small molecule antagonists: fluorescence cell-based qHTS assay (AID 1671200); also: nearly all actives have a fitted effect of over 50% in size; also: potency is read from the fitted curve at half-maximal effect
Sequence of Voltage-gated inwardly rectifying potassium channel KCNH2 (Homo sapiens) (Q12809 whole entry, looked up): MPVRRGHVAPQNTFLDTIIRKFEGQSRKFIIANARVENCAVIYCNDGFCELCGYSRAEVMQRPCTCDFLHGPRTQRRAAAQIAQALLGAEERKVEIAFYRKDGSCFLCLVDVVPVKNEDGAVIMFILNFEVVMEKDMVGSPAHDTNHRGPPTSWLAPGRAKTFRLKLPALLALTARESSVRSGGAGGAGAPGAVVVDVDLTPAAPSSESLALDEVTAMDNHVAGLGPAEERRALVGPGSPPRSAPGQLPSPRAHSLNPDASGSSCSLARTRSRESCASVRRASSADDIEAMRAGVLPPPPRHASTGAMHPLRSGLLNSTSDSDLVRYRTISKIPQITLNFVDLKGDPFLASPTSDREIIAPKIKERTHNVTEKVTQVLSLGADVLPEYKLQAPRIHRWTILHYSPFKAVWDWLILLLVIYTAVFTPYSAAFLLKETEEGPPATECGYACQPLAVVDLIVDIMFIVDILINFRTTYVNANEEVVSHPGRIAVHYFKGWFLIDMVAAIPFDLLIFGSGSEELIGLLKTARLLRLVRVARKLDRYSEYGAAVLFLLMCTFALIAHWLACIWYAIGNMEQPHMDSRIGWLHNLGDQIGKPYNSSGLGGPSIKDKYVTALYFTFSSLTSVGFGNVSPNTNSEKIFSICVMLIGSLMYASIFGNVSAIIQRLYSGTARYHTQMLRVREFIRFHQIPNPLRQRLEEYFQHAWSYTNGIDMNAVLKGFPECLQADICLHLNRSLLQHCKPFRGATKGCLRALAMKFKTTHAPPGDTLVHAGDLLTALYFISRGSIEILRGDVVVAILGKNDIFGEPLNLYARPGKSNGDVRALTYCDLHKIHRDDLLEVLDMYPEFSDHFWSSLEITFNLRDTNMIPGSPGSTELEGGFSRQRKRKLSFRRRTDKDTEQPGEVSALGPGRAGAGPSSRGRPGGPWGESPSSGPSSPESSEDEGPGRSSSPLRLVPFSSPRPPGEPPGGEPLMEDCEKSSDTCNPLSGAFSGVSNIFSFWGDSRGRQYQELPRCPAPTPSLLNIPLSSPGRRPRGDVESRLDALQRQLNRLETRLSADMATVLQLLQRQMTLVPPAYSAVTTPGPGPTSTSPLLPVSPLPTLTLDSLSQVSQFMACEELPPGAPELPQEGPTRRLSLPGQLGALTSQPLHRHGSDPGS
How it was run: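 In this thallium-flux screen, overnight-cultured U2OS cells bearing the channel are dye-loaded in darkness for an hour, rested 10 min at room temperature, and then monitored kinetically at 480/540 nm for two minutes post-stimulus.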

[5] = target: Acetylcholinesterase (Homo sapiens) (UniProt P22303); assay: Acetylcholinesterase (AChE) small molecule antagonists: colormetric cell-based qHTS assay (AID 1347395; calls by dose curve; also: nearly all actives have a fitted effect of over 30% in size; also: potency is read from the fitted curve at half-maximal effect)
Sequence of Acetylcholinesterase (Homo sapiens) (P22303 whole entry, looked up): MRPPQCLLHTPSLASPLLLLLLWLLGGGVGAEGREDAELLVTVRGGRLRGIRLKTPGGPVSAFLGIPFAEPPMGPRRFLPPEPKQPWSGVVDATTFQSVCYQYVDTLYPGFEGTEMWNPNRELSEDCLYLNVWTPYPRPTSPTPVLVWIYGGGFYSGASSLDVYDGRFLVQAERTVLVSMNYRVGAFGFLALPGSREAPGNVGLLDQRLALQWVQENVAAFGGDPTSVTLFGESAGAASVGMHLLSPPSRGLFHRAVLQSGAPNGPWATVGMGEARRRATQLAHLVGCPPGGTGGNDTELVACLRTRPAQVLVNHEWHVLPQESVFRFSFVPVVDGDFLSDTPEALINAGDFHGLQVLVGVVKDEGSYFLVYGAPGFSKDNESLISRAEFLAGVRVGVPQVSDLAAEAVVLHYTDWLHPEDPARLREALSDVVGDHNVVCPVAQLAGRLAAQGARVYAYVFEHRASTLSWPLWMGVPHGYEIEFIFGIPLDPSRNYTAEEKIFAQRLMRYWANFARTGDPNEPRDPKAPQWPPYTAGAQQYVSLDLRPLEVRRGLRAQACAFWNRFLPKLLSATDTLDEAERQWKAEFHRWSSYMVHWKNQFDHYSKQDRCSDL
How it was run: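 After overnight attachment at 37 C, SH-SY5Y cells get 30 min compound exposure; detection cocktail (acetylthiocholine, DTNB) then incubates 90 min at 37 C, and absorbance reflects AChE-generated thiocholine.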

[6] = target: Acetylcholinesterase (Homo sapiens) (UniProt P22303); assay: Acetylcholinesterase (AChE) small molecule antagonists: enzyme-based qHTS assay (AID 1347397; calls by dose curve; also: nearly all actives have a fitted effect of over 55% in size); conditions: Potency: AChE enzyme activity inhibition
How it was run: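 Compound or DMSO vehicle was pin-transferred onto recombinant human AChE (50 mU/mL as dispensed) and left 30 min at room temperature. Acetylthiocholine with DTNB then started the reaction, read colorimetrically 10 min later.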

[7] = target: Acetylcholinesterase (Homo sapiens) (UniProt P22303); assay: Acetylcholinesterase (AChE) small molecule antagonists: enzyme-based qHTS assay with human liver microsomes (AID 1347399; calls by dose curve; also: nearly all actives have a fitted effect of over 60% in size); conditions: Potency: qHTS inhibition
How it was run: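 Recombinant human AChE (50 mU/mL in the enzyme mix) and human liver microsomes (0.25 mg/mL final) were preincubated with compound and NADPH (0.25 mg/mL final) for 30 min at 37 C. Acetylthiocholine/DTNB was then added; thiocholine was read colorimetrically after 10 min at room temperature.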

[8] = target: Cytochrome P450 1A2 (Homo sapiens) (UniProt P05177); assay: Cytochrome P450 Family 1 Subfamily A Member 2 (CYP1A2) small molecule antagonists: luciferase reporter qHTS assay (AID 1671199); also: nearly all actives have a fitted effect of over 50% in size; also: potency is read from the fitted curve at half-maximal effect
Sequence of Cytochrome P450 1A2 (Homo sapiens) (P05177 whole entry, looked up): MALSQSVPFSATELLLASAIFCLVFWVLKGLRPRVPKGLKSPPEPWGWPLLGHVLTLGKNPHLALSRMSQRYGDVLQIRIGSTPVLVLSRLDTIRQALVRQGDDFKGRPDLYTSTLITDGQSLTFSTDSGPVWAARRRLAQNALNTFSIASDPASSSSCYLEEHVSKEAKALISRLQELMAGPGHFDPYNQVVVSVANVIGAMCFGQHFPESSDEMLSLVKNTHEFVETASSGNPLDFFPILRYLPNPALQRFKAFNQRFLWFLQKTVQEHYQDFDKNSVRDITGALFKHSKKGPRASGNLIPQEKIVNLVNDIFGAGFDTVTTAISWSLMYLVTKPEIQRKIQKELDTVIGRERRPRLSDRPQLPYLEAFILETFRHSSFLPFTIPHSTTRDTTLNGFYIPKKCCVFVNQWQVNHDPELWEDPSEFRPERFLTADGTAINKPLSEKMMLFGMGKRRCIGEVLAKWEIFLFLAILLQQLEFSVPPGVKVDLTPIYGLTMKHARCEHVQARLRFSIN
How it was run: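 Room-temperature CYP1A2 reaction with proluciferin substrate: compounds added from DMSO, 10 min preincubation, NADPH regeneration for 1 h. Luciferin detection reagent then added; luminescence recorded as RLU.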

[9] = target: Cytochrome P450 3A4 (Homo sapiens) (UniProt P08684); assay: Cytochrome P450 Family 3 Subfamily A Member 4 (CYP3A4) small molecule antagonists: luciferase reporter qHTS assay (AID 1671201)
Sequence of Cytochrome P450 3A4 (Homo sapiens) (P08684 whole entry, looked up): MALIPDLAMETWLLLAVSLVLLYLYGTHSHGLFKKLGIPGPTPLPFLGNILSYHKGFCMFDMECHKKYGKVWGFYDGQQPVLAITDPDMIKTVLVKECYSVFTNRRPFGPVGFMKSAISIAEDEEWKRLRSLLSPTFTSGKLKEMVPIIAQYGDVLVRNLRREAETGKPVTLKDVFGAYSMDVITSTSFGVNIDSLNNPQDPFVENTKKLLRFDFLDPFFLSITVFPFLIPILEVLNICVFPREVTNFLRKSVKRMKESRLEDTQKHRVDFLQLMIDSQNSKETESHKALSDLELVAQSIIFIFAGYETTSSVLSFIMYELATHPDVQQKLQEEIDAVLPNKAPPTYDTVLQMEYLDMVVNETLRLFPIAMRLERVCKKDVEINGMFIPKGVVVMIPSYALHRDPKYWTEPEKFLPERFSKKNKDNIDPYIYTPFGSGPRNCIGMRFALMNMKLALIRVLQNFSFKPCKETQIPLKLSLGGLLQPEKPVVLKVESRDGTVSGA
How it was run: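 CYP3A4 activity was followed with a P450-Glo proluciferin substrate. Test compounds in DMSO were preincubated 10 min; NADPH regeneration then ran 1 h, and light output was read 20 min after detection reagent.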

[10] = target: Acetylcholinesterase (Homo sapiens) (UniProt P22303); assay: Acetylcholinesterase (AChE) small molecule antagonists: fluorescence cell-based qHTS assay (AID 1347398; calls by dose curve; also: nearly all actives have a fitted effect of over 50% in size); conditions: Potency: AChE activity
How it was run: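 Using neuroblastoma SH-SY5Y cells as the enzyme source, test chemicals are preincubated 30 min at 37 C; AChE-driven acetylthiocholine cleavage is then quantified by thiocholine-dependent Thiolite Green fluorescence after 40 min at room temperature.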

Measured: Potency

N[C@@H](Cc1ccc(N(CCCl)CCCl)cc1)C(=O)O
inactive: [4]
active: [1] 34.1 µM and 34.7 µM | [2] 8.57 µM and 17.4 µM | [3] 17.1 µM and 27.5 µM

O=[N+]([O-])c1c(Cl)c(Cl)c(Cl)c(Cl)c1Cl
active: [5] 39.8 µM and 31.7 µM | [8] 8.9 µM and 1.59 µM
31.6 µM (active) and inactive: [1]
not listed: [10]
inactive: all other assays above

CCCCC(CC)COC(=O)c1ccc(C(=O)OCC(CC)CCCC)c(C(=O)OCC(CC)CCCC)c1 (stereo not given)
not listed: [1] | [7]
inactive: all other assays above

C[C@]12CCC(=O)C[C@@H]1CC[C@@H]1[C@@H]2CC[C@]2(C)[C@@H](O)CC[C@@H]12
active: [4] 21.6 µM

CCOC(=O)C(C)OC(=O)c1cc(Oc2ccc(C(F)(F)F)cc2Cl)ccc1[N+](=O)[O-] (stereo not given)
active: [2] 6.3 µM and 6.33 µM | [3] 7.06 µM and 7.1 µM
not listed: [1] | [7]
inactive: all other assays above
